Reference: PubChem BioAssay
Results with a measured potency or affinity are listed apart. A number with no mark means an inactive call. No rule for the calls is given here.

molecular target: Melanocortin receptor 4 (Homo sapiens) (UniProt P32245); experiment: MC4R antagonists, dose response, counter-screen for LGR2 antagonist project, cell-based, plate reader, cherry pick (AID 743444); settings: MC4R-expressing cells, antagonist mode; series mostly up to 35 µM; activity change, negative = inhibition: at the top concentration

Point of comparison: Cc1ccc(-n2cc(CN(C)Cc3nccn3C)c(-c3cccc(C)c3)n2)cc1, “activity change, negative = inhibition” value -16.3%. Against it:
- C[C@H]1CCCCO[C@@H](CN(C)C(=O)Nc2ccccc2)[C@@H](C)CN([C@@H](C)CO)C(=O)c2cc(NC(=O)NC3CCCCC3)ccc2O1 — higher, 11.8%
- COc1ccc2[nH]c3c(c2c1)CCN1C(=O)N([C@@H](C)C(=O)NCc2ccc(C)cc2)C(=O)[C@]31C — higher, 34.4%
- C[C@H](CO)N1C[C@H](C)[C@H](CN(C)C(=O)Nc2ccccc2)OCCCC[C@H](C)Oc2ccc(NC(=O)Nc3ccccc3)cc2C1=O — higher, 0.264%
- C[C@H](CO)N1C[C@H](C)[C@H](CN(C)C(=O)Nc2ccc3c(c2)OCO3)OCCCC[C@H](C)Oc2ccc(NC(=O)C3CCCCC3)cc2C1=O — higher, -5.29%
- CC[C@H](CO)Oc1cc(NCc2ccc(Cl)c(Cl)c2)c2ncn(C(C)C)c2c1 — higher, -0.432%
- C[C@H](CO)N1C[C@H](C)[C@H](CN(C)C(=O)Nc2ccccc2)OCCCC[C@H](C)Oc2ccc(NC(=O)C3CCCCC3)cc2C1=O — higher, -14%
- C[C@H]1CCCCO[C@@H](CN(C)C(=O)Nc2ccc3c(c2)OCO3)[C@@H](C)CN([C@@H](C)CO)C(=O)c2cc(NC(=O)NC3CCCCC3)ccc2O1 — higher, 6.21%
- COc1ccc(-c2cc(-c3nnc(COC(=O)C4CC4)o3)c3ccccc3n2)cc1OC — higher, -13.2%
- O=C(Nc1ccc(N2CCOCC2)c(S(=O)(=O)Nc2ccccc2Cl)c1)c1ccc(F)cc1 — higher, 55.3%
- COc1ccc(NC(=O)N(C)C[C@@H]2OCCCC[C@H](C)Oc3ccc(NC(=O)C4CCCCC4)cc3C(=O)N([C@H](C)CO)C[C@@H]2C)cc1 — higher, 1.88%
- C[C@H](CO)N1C[C@H](C)[C@H](CN(C)C(=O)Nc2ccc(C(F)(F)F)cc2)OCCCC[C@H](C)Oc2ccc(NC(=O)CCC(F)(F)F)cc2C1=O — lower, -20.9%
- Cn1nnnc1Sc1ncnc2scc(-c3ccccc3C(F)(F)F)c12 — higher, 50.1%
- COCC(=O)N[C@@H]1CC[C@@H](CC(=O)NCc2ccccc2OC)O[C@@H]1CO — higher, 2.47%
- Cc1ccc(S(=O)(=O)N(C)C[C@H]2Oc3cc(Br)ccc3S(=O)(=O)N([C@H](C)CO)C[C@H]2C)cc1 — higher, 12.6%
- NCC[C@H]1CC[C@H](NS(=O)(=O)Cc2ccccc2)[C@@H](CO)O1 — lower, -40.5%
- C[C@H](CO)N1C[C@H](C)[C@H](CN(C)C(=O)Nc2cccc3ccccc23)OCCCC[C@H](C)Oc2ccc(NC(=O)C3CCCCC3)cc2C1=O — higher, -15.1%
- Cn1nnnc1SCC(=O)N1CCN(C(=O)c2ccco2)CC1 — higher, 35.9%
- O=c1cc(-c2c(F)c(F)c(F)c(F)c2F)oc2ccccc12 — higher, 20.7%
- O=C(CSc1nc2ccccc2[nH]1)Nc1nc(-c2cccc(Br)c2)cs1 — higher, 29.1%
- CCOc1cc(/C=C/C(=O)Nc2ccc(C(=O)NCCN(CC)CC)cc2)ccc1OCC(C)C — higher, -2.18%
- CCC(=O)N(C)C[C@H]1Oc2cc(C#CCC(C)C)ccc2S(=O)(=O)N([C@H](C)CO)C[C@@H]1C — higher, -9.97%
- C[C@H](CO)N1C[C@H](C)[C@H](CN(C)C(=O)CN2CCOCC2)Oc2ncc(C#CCN(C)C)cc2C1=O — higher, -8.02%
- CC(=O)N1CCc2cc(S(=O)(=O)C(C)CC(=O)NCc3ccco3)ccc21 (stereo not drawn) — higher, 29.4%
- C[C@H](CO)N1C[C@H](C)[C@@H](CN(C)C(=O)Nc2ccc3c(c2)OCO3)Oc2c(cccc2N(C)C)C1=O — higher, 27.3%
- C[C@@H]1CN([C@@H](C)CO)S(=O)(=O)c2ccc(C3=CCCC3)cc2O[C@H]1CN(C)C(=O)c1ccccc1 — higher, -7.08%

In the case of C[C@H](CO)N1C[C@H](C)[C@H](CN(C)C(=O)Nc2ccccc2)OCCCC[C@H](C)Oc2ccc(NC(=O)CCC(F)(F)F)cc2C1=O, the “activity change, negative = inhibition” value is reported as 2.77% [at 16 µM].

In the case of C[C@H](CO)N1C[C@H](C)[C@H](CN(C)C(=O)Nc2ccc(F)cc2)OCCCC[C@H](C)Oc2ccc(NC(=O)Nc3ccc(F)cc3)cc2C1=O, the “activity change, negative = inhibition” value is reported as -27.2% [at 30 µM].
